Only a selection was taken, and hits are over-represented in it overall.
Pf Dd2 inh: qHTS Primary assay for Inhibitors of Plasmodium falciparum Dd2 growth in vitro. P. falciparum Dd2 growth, SYBR Green, 72 h. Potency, µM (top dose mostly 28.9 µM), actives largely listed as inhibitors. 120,000 tested, 4.3% active. AID 1347417, 2020; active means well fitted inhibition curve with a large enough effect; further: nearly all actives have a fitted effect of over 65% in size
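Infected erythrocytes (Dd2, 0.3% parasitemia, 2.5% hematocrit final) are added to compound in RPMI-1640/Albumax II medium, grown 72 h at 37C in low oxygen, then lysed with saponin/Triton-X containing SYBR Green and read by fluorescence.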
Of the large screens only hits and unclear results are named; the others gave an inactive call.

Cc1ccc(Cl)cc1N1CCN(C(=O)C2CCN(S(=O)(=O)c3c(C)noc3/C=C/c3ccccc3F)CC2)CC1	none
COc1ccc(OC2CN(Cc3ccc(F)cc3)C2)cc1	none
CCOc1ccccc1CN1C[C@@H](CO)[C@H](NC(=O)C2CC2)C1	Pf Dd2 inh 7.9µM
N#Cc1ccc(O[C@@H]2CCOC[C@H]2NC(=O)NCc2ccco2)cc1	none
CCc1ccc(NC(=O)CN(c2ccc(C)cc2)S(=O)(=O)c2c(C)nn(C)c2C)cc1	none
COc1cccc(C(=O)NCC2CCCN(Cc3ccccn3)C2)c1OC (configuration not stated)	none
COc1ccc(CCNC(=O)CC2CCOCC2)cc1OC	none
COc1cc(=O)n2c(c1C(=O)Nc1ccccc1C)CCCC2	none
COc1ccc(-c2cc([C@H]3CN4CC[C@H]3C[C@@H]4CNC(=O)c3ccc(C)cc3)n(C)n2)cc1OC	none
COc1ccc2c(c1)OCC(CNC(=O)CN1CCOCC1)C2 (configuration not stated)	none
COc1ccc2[nH]c3c(c2c1)CCN(C(=O)c1cccc(Cl)c1)C3c1ccc(F)cc1 (configuration not stated)	none
O=C(c1ccccn1)N1CCN(C(=O)c2nnn3c2COC(c2ccc(Cl)cc2)C3)CC1 (configuration not stated)	none
O=C(NCC(c1ccc2c(c1)OCO2)N1CCN(c2ccc(F)cc2)CC1)c1cccc([N+](=O)[O-])c1 (configuration not stated)	none
C[C@H]1CN(C(=O)c2nn(C)c3ccccc23)C[C@@H]1c1nc(-c2ccncc2)no1	none
Cc1ccc(NC(=O)Nc2csc3c2CCCC3)c(C)c1	none
CS(=O)(=O)N1CCC(C2CCN(C(=O)CN3CCOCC3)C2)CC1 (configuration not stated)	none
COc1ccc(CN2CCOC[C@H](Oc3ccc(C(F)(F)F)cn3)C2)cc1	none
CC(C)C(=O)N1CCCCCNC(=O)[C@@H]2CCCC[C@@H]21	none
CCC(=O)Nc1cccc(C2OC(=O)N(Cc3ccc(C)cc3)C2C(=O)NCCOC)c1 (configuration not stated)	none
CCN1CCN(C(=O)Cn2c(-c3cccs3)cc3ccccc32)CC1	none
Cc1c(-c2ccc(Cl)cc2)c(=O)oc2ccc(OC(=O)N3CCOCC3)cc12	none
Cc1cc(Cl)ccc1-c1ccccc1CN	Pf Dd2 inh 8.91µM
COc1cccc([C@@H]2CCN(Cc3cn[nH]c3C(=O)O)C[C@H]2O)c1	none
C=CCc1ccccc1OCC(O)CN1CCN(c2ccccc2)CC1 (configuration not stated)	none
CN(C)C(=O)c1n[nH]c2c1CN(C(=O)c1ccccc1C(F)(F)F)CC2	none
O=C(NCC(c1ccc2c(c1)OCO2)N1CCOCC1)C(=O)Nc1cccc(Cl)c1 (configuration not stated)	none
Cn1nnnc1SCCNCc1ccc(F)cc1	none
Cc1cc(F)ccc1-c1cccc(COc2cnc3c(ccn3CC(=O)O)c2)c1	none
O=C(NC1CCCCC1)[C@@H]1C[C@@H](O)CN1C1CCN(C(=O)C2CCOCC2)CC1	none
COc1ccc(C(CNC(=O)c2oc3ccc(C)cc3c2C)N2CCOCC2)cc1 (configuration not stated)	none
Cc1c(CN2CCCC(CNC(=O)c3cccc4ccccc34)C2)[nH]c2ccccc12 (configuration not stated)	Pf Dd2 inh 11µM
O=C(C1CCN(S(=O)(=O)c2cccc3nonc23)CC1)N1CCN(c2ccccc2)CC1	none
COC[C@@H]1CN(Cc2cnn(C)c2)C[C@H]1c1ccncc1	none
COC[C@@H]1CN(Cc2ccc(OC)cc2OC)C[C@H]1c1nc(C)no1	none
Cc1ccc(/C=C/c2onc(C)c2S(=O)(=O)N2CCC(C(=O)N3CCC(N(C)C(C)C)CC3)CC2)cc1	Pf Dd2 inh 10µM
CCC(=O)NCCc1sc2nc(-c3ccc(OC)cc3)nn2c1C	none
Cc1c(C(=O)N2CCCCC2)c(S(=O)(=O)NCc2ccc(N(C)C)cc2)c(C)n1C	none
CCCNC(=O)c1nnn2cc(C)[nH]c(=O)c12	none
CC(=O)c1ccc(NC(=O)N2C[C@@H]3C[C@H](C2)c2ccc(NC(=O)c4cccs4)c(=O)n2C3)cc1	none
COc1ccc(-c2nc(C)nc3c2CCN(Cc2cncs2)CC3)cc1	none
Fc1ccc(CN2CCOC[C@H](Oc3ccccc3)C2)cc1	Pf Dd2 inh 13µM
Cn1nc(-c2cccs2)cc1[C@H]1CN2CC[C@H]1C[C@@H]2COC(=O)Nc1cccc(C(F)(F)F)c1	none
COc1ccc(C(=O)NCC2CCN(c3cnn(C)c(=O)c3)C2)c(OC)n1 (configuration not stated)	none
CS(=O)(=O)N1CC[C@@H]2C(=O)NCCCCCCN(Cc3ccncc3)[C@@H]2C1	none
O[C@H]1CC[C@@H](Cc2cc(-c3ccccc3)on2)O[C@@H]1CNC1CCCCC1	Pf Dd2 inh 4.47µM
COc1cc2c(cc1OC)C(COc1ccc3c(C)cc(=O)oc3c1)N(C(=O)CC(C)C)CC2 (configuration not stated)	Pf Dd2 inh 11µM
O=C(NC1C[C@H]2CC[C@@H](C1)N2C(=O)c1ccc2c(c1)OCO2)c1ccncc1 (some centres not stated)	none
C#CCNC(=O)[C@H]1O[C@H](CCN(C)CCN(C)C)CC[C@@H]1O	none
O=C(c1ccc2cc[nH]c2c1)N1CCC(Cc2nncn2CC2CC2)C1 (configuration not stated)	none
Cc1cccc2nnc(N3CCN(C(=O)c4ccco4)CC3)n12	none
Cc1cccc(NC(=O)N2CCC(Cc3nc(-c4ccccc4)n[nH]3)CC2)c1	Pf Dd2 inh 1.58µM
COc1ccc(CN2CCOC[C@H](Oc3cccc(C)n3)C2)cc1	none
CC(C)(C)c1cc(C[C@@H]2CC[C@H](O)[C@@H](CN(CC3CC3)CC3CC3)O2)no1	Pf Dd2 inh 4.47µM
CNC(=O)[C@@H]1CN(C(=O)C2CC=CC2)C[C@H]1CO	none
O=C(N[C@@H]1CN(Cc2cccc(F)c2)C[C@H]1CO)c1ccccc1	none
CNC(=O)c1cccc2c1CCN2C(=O)Nc1ccc(C)cc1	none
Cc1nc(N2CCC(NC(=O)c3cc4ccccc4[nH]3)CC2)cc(C(F)(F)F)n1	Pf Dd2 inh 2µM
Cc1cccc(Cl)c1NC(=O)CN1C(=O)NC(c2ccc(Cl)cc2)C2=C1COC2=O (configuration not stated)	none
COc1cc(CNCCc2ccccc2C)ccc1OCC(O)CN1CCOCC1 (configuration not stated)	Pf Dd2 inh 11µM
COc1ccc(-c2cc([C@H]3CN4CC[C@H]3C[C@@H]4CNC(=O)c3ccco3)n(C)n2)cc1OC	none
CC(=O)NC[C@H]1C[C@@H]2CCN1C[C@@H]2c1cc(-c2ccc3ccccc3c2)nn1C	none
Cc1c(-c2ccc(Cl)cc2)c(=O)oc2c(CN3CCOCC3)c(O)ccc12	Pf Dd2 inh 5.62µM
O[C@H]1CC[C@@H](Cc2cc(COc3ccccc3)on2)O[C@@H]1CNCc1cccc(Cl)c1	Pf Dd2 inh 1.26µM
c1ccc(-c2cc(CC3(NCC4CCCCC4)COC3)no2)cc1	none
COc1ccccc1N1CCCc2ncc(C(=O)Nc3cccc(F)c3)cc21	none
O=C(CCc1nnn2c1CN(C(=O)NCc1ccccc1)CC2)N1CCOCC1	none
Cc1ccc(NC(=O)C2CCN(C(=O)c3nnn4c3COC(c3ccc(C)cc3)C4)CC2)cc1 (configuration not stated)	none
COc1cc(CNC(C)C)ccc1OCC(O)CN1CCSCC1 (configuration not stated)	none
CCN1CCN(C(=O)c2ccc3nccn3c2)CC1	none
CN(C)C[C@H]1O[C@H](Cc2cc(-c3ccc(F)cc3)on2)CC[C@@H]1O	none

High-throughput results as filed in PubChem.
